Screening results deposited in PubChem by Sanford-Burnham Center for Chemical Genomics.
TWEAK-Fn14 inh = inhibitors of TWEAK-Fn14 signaling, primary screen, luciferase reporter cells, uHTS | TWEAK-stimulated Fn14 reporter cells, luciferase luminescence, 8 h | inhibition, % at 10 µM | 360,000 compounds, 2% hits | AID 1159606, 2016; in the data active means inhibition above about 50%
KKLEB cytotox = cytotoxicity in KKLEB CF airway cells, primary screen, cytotoxicity control for CF NF-kB inhibitor project, cell-based, uHTS, fluorescence assay plates; activity change (cytotoxicity), % at 5 µM; 360,000 compounds, 0.36% hits; AID 602141, 2011; KKLEB CF airway cells viability, ATPlite luminescence, overnight; hits give low values; cells stimulated with P. aeruginosa culture filtrate;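 active means corrected activity change at or below -50% at 5 µM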
TROY signal inh = inhibitors of TROY-driven NF-kB signaling, primary screen, Q293 LMP1-TROYcd cells, NF-kB luciferase, uHTS; AID 1347056, 2019; inhibition, % at 10 µM; 360,000 compounds, 0.98% hits; Q293 LMP1-TROYcd NF-kB luciferase reporter, 4 h;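 active means compounds whose plate-normalised and pattern-corrected inhibition of the luciferase reporter signal at the single screening dose is 50% or more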
CF NFkB block = inhibitors of PAF-induced NF-kB signaling, primary screen, cell-based, GFP fluorescence, uHTS; KKLEB NF-kB-GFP reporter, GFP fluorescence overnight; inhibition, % at 5 µM; 360,000 compounds, 0.86% hits; AID 588850, 2011;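 active means at least 50% inhibition at 5 µM, scaled per plate between neutral and stimulator controls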;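 further: PAF is a Pseudomonas aeruginosa culture filtrate used as stimulus; plate controls were PAF-stimulated DMSO wells for no effect and unstimulated DMSO wells for full effect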
Peg3 promoter = Peg3 promoter-driven luciferase inhibitors, primary screen, cell-based, HeLa, luciferase luminescence; HeLa PEG-Prom luciferase reporter, overnight; inhibition, % at 20 µM; 360,000 compounds, 1.7% hits;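 active means inhibition of at least 50% at 20 µM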
HIF-2a inh = HIF-2a reporter inhibitors, primary screen, luminescence, 786-0 RCC cells; 786-0 RCC cells HIF-2a reporter, luciferase luminescence, overnight; inhibition, % at 18.8 µM; 360,000 compounds, 0.72% hits;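 active means inhibition of the luminescence signal of 40% or more relative to plate controls, in a single-dose primary screen at 18.75 µM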
* hit, by the source's call; x = no result shown. Sampled rows, rich in hits. Any-hit rate of the full collection: about 4%.

SMILES	TWEAK-Fn14 inh	KKLEB cytotox	TROY signal inh	CF NFkB block	Peg3 promoter	HIF-2a inh
O=C(CN1C(=O)/C(=C/c2ccc(F)cc2)SC1=S)N1CCN(CCc2ccccn2)CC1	11.6	4.4	13.3	-4.2	51.3*	6.6
COC(=O)/C(=C(/F)Sc1cc(C)c(O)c(C)c1)C(F)(F)F	8.5	1.3	-4.3	-3.6	63.2*	8.3
COC(=O)C[C@H]1c2ccccc2S(=O)(=O)N1c1cccc(OC)c1	-10.6	8.8	-32.6	3.7	-4.2	0.5
O=C(Nc1nc(-c2cccs2)c(C(=O)C(F)(F)F)s1)c1ccco1	-8.4	-11.1	13.8	9.7	13.2	-9.3
COc1ccc(NC(=S)N(CCN(C)C)C(C)c2ccncc2)cc1Cl (stereo not given)	-10.4	4.7	-5.6	-6.6	54.3*	2.7
C[C@@H]1CCCCO[C@H](CN(C)S(=O)(=O)c2cn(C)cn2)[C@H](C)CN([C@@H](C)CO)C(=O)c2cc(NC(=O)c3ccccc3)ccc2O1	7.1	4.1	4.1	-14.4	1.7	9.7
COc1ccccc1-c1cnc(C(O)c2ccc(CN3CCCC3)cc2)[nH]1 (stereo not given)	-6.8	-5.0	3.9	12.7	-2.0	9.8
O=C(c1ccccc1)c1ccc(COC(=O)c2cnccn2)cc1	-9.7	20.0	-1.0	-4.6	9.0	2.9
Cc1ccc(-c2[nH]ncc2/C=N/n2c(COc3ccccc3)nc3ccccc3c2=O)cc1	37.4	-18.4	26.6	37.9	52.1*	13.8
CSc1ccc(Cl)c(C(=O)OCC(=O)Nc2ccccc2OC(F)F)c1	-9.0	-8.7	2.7	-7.1	-3.0	13.2
Cc1ccc(-c2ccc(=O)n(CCC(=O)NCCN3CCCCC3C)n2)cc1 (stereo not given)	87.3*	9.7	x	-7.2	-3.6	7.9
Cc1nc2ccccc2c(=O)n1NCc1cccs1	23.0	5.0	-5.2	-7.3	-9.9	-57.4
NC[C@H](Cc1ccccc1)NCCCCC1CCCCC1	-7.4	2.9	-16.2	2.1	-11.4	9.1
O=C(N[C@H]1/C=C\[C@@H](O)CCCC1)OCc1ccccc1	5.9	-1.8	-37.9	4.1	-256.0	-192.0
NS(=O)(=O)c1ccc(Nc2nc(-c3cccc([N+](=O)[O-])c3)cs2)cc1	36.3	25.0	55.8*	-198.5	6.8	-27.7
CC(=O)c1c(C)[nH]c(C(=O)OCC(=O)Nc2ccc(C)cc2[N+](=O)[O-])c1C	63.2*	-7.0	40.7	38.6	-3.5	29.0
COc1ccc(CCNCC(O)COc2cccc(Br)c2)cc1 (stereo not given)	2.4	-8.5	16.4	26.7	74.2*	21.2
CCN1CCN(CCCNC(=O)c2ccc3c(c2)NC(=O)c2ccccc2S3)CC1	-6.5	7.2	-3.5	-3.3	1.2	16.4
O=C(CN1C(=O)S/C(=C\c2ccccc2)C1=O)NNC(=O)c1ccccc1O	-0.8	6.4	13.0	-18.1	2.3	11.2
O=C(O)CN1C(=O)C(=O)N(Cc2c(F)cccc2Cl)C1=O	21.6	-3.8	-0.1	-2.3	2.8	16.7
CC(=O)CCN1C(=O)NC2(CCCc3ccccc32)C1=O (stereo not given)	-17.8	-3.8	10.7	-0.8	2.3	8.9
CCOC(=O)C1(CCCc2ccccc2)CCN(C(=O)c2n[nH]c(CC)c2C)CC1	-3.4	1.1	16.9	7.3	2.2	-16.8
COc1ccc2oc(C(=O)Nc3ccccn3)c(C)c2c1	52.0*	0.2	7.8	-40.5	-174.3	-90.7
CCCCNc1c(-c2ccc(OC)c(Sc3ccc(OC)cc3)c2)nc2ccccn12	57.2*	-6.5	6.8	21.4	93.3*	-225.6
CCCCCNC(=O)Cn1c(=O)c2c(ncn2CC(C)C)n(Cc2ccccc2)c1=O	50.1*	6.9	2.4	1.2	22.0	12.0
SMILES	TWEAK-Fn14 inh	KKLEB cytotox	TROY signal inh	CF NFkB block	Peg3 promoter	HIF-2a inh
CC(=O)CCC1C2C(O)C(C(C)C)C(OC(=O)/C=C/c3ccccc3)CC12C (stereo not given)	-6.1	6.9	8.8	2.4	5.5	-11.0
Cc1nc(N)c(Cc2ccc(Cl)cc2Cl)c(N)n1	16.1	1.6	8.6	8.0	18.3	10.9
Cc1ccc(/C=C/C(=O)NCCCN2CCN(CCCNC(=O)/C=C/c3ccc(C)cc3)CC2)cc1	17.8	1.6	-0.2	-0.7	-11.3	-9.3
COc1ccc(-n2nc(C(=O)N3CCCCC3)c(C)c(C#N)c2=O)cc1	22.6	-11.8	7.1	9.0	12.5	20.1
CC(=O)N1CCCc2cc(S(=O)(=O)N3CCCC(C(=O)N4CCN(c5cc(C)ccc5C)CC4)C3)ccc21 (stereo not given)	54.0*	1.3	44.4	-2.3	33.1	8.9
Clc1ccc(C2=Nn3c(nnc3-c3n[nH]c4c3CCC4)SC2)cc1	54.8*	2.1	18.2	-47.0	18.9	-1.2
CN(C)C(CNS(=O)(=O)c1ccc(Cl)cc1)c1cccnc1 (stereo not given)	2.8	-0.4	-4.6	8.6	12.2	12.1
CCOc1ccc(NC(=O)CN2CCN(C(=O)C3CCCO3)CC2)cc1 (stereo not given)	92.8*	5.0	-3.9	-23.5	-6.5	11.3
CCCOc1ccc(F)cc1-c1cc(C(=O)Nc2ccc(OC)cc2C)[nH]n1	17.9	-3.8	-3.4	6.7	8.0	10.2
COc1ccc(NC(=O)C2Cc3c(-c4ccco4)ccnc3O2)cc1OC (stereo not given)	30.5	-7.0	11.0	11.6	10.3	-2.5
c1ccc(-c2cc(-c3nnc4n3N=C(c3ccc5ccccc5c3)CS4)[nH]n2)cc1	67.9*	-5.9	6.0	-20.0	20.4	-49.5
O=C1c2cccc3c([N+](=O)[O-])ccc(c23)C(=O)N1c1ccccn1	-110.8	-2.4	30.3	-25.1	93.5*	25.6
CCN(Cc1ccccc1)S(=O)(=O)c1ccc(C(=O)N2CCN(c3nc4ccccc4s3)CC2)cc1	92.6*	-9.0	45.7	-19.7	-3.1	-27.6
COc1ccc2cc(-c3cc(C(=O)O)c4ccccc4n3)ccc2c1	75.0*	-54.1*	25.4	-2.4	30.4	35.0
Clc1ccc(-n2ncc3c(NCc4cccnc4)ncnc32)cc1Cl	19.1	-18.4	51.0*	2.8	-335.5	-266.0
O=S(=O)(Nc1nc(-c2sccc2Cl)cs1)c1cc(Cl)ccc1Cl	-17.7	-8.2	57.8*	31.1	11.6	3.2
